The subject of assay [1] is TRPC4 beta (transient receptor potential cation channel C4), mouse. Description: activators of mouse TRPC4 channel, confirmation, cell-based, Fluo4 calcium, HEK293 TRPC4beta/mu-opioid, duplicates, 10 µM (AID 2426;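 active = fluorescence ratio normalized to control raised more than 50% in primary screen plus both repeat runs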). Conditions: Fluo4 calcium fluorescence, at 10 µM; active compounds read high.
The test system of assay [2] is transient receptor potential cation channel C4 beta (TRPC4), mouse. Description: activators of mouse TRPC4 channel, confirmation, cell-based, second round, Fluo4, HEK293 TRPC4beta/mu-opioid, 1 µM (AID 2461;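 active = primary screen active and over 50% activation in each of two duplicate runs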). Conditions: Fluo4 calcium fluorescence, at 1 µM; active compounds read high.
The test system of assay [3] is TRPC4 (transient receptor potential cation channel C4 beta), mouse. Description: positive allosteric modulators of mouse TRPC4, confirmation, cell-based, second round, Fluo-4, HEK293 TRPC4beta/mu-opioid, 1 µM (AID 2554;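 active = primary screen hit whose fluorescence ratio, in both repeats, exceeds the weak agonist control mean by 3 SD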). Conditions: DAMGO EC20, Fluo-4 calcium flux, at 1 µM; active compounds read high. Background: A change in cytosolic calcium serves as a functional read-out for many receptors and channels.

Assay [4] concerns TRPC4 beta (transient receptor potential cation channel C4), mouse. In words: positive allosteric modulators of mouse TRPC4, confirmation, cell-based, Fluo-4, HEK293 TRPC4beta/mu-opioid (AID 2555;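 active = primary screen hit whose calcium fluorescence ratio, in both repeats, exceeds the weak agonist control mean by 3 SD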). Particulars: DAMGO EC20, Fluo-4 calcium flux, at 10 µM; active compounds read high.
Assay [5] addresses Short transient receptor potential channel 4 (Mus musculus) (UniProt Q9QUQ5). Description: inhibitors of mouse TRPC4 channel, confirmation, cell-based, Fluo4, HEK293 TRPC4beta/mu-opioid (AID 2636;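 active = calcium signal cut by more than 3 SD below the full-agonist control yet still positive, in both repeats and the earlier primary screen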). Conditions: DAMGO, Fluo4 calcium flux, at 10 µM; active compounds read high.
Assay [6] has the same target. Description: inhibitors of mouse TRPC4 channel, confirmation, cell-based, second round, Fluo4, HEK293 TRPC4beta/mu-opioid, 1 µM (AID 2637).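 As to inhibition: percent of integrated ratio relative to wells lacking test compound.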 Conditions: Fluo4 calcium flux, DAMGO, at 1 µM; active compounds read high.
The target is the same in assay [7]. In words: mouse TRPC4 channel activators, dose response, cell-based, HEK293 TRPC4/mu-opioid, Fluo-4 calcium (AID 434937;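 active = primary screen activator hit with a dose response curve and TRPC4 channel activation at any tested dose; inactive = no activation, no dose response, or not a primary hit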).
Assay [8] shares this target. Description: TRPC4 positive allosteric modulators, dose response, cell-based, HEK293 TRPC4/mu-opioid, Fluo-4 calcium, EC20 DAMGO (AID 434941;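 active = earlier screen potentiator hit that boosts the TRPC4 ion channel at some dose, with a dose response; inactive = no potentiation, no dose response, or not a prior hit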;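 also: calcium entry triggered by an EC20 dose of DAMGO at the co-expressed mu-opioid receptor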).
The target of assay [9] is Short transient receptor potential channel 6 (Mus musculus) (UniProt Q61143). In words: inhibition of mouse TRPC6 channel, confirmation, selectivity assay for TRPC4 inhibitor project, cell-based, HEK293, membrane potential dye, duplicate (AID 434948;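 active = active in primary screen and both duplicates, each dropping signal beyond three positive-control SD with fluorescence still positive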). Particulars: HEK293 TRPC6, membrane potential dye fluorescence, at 10 µM, stimulated with maximal-effect acetylcholine; active compounds read high.
Sequence of Short transient receptor potential channel 6 (Mus musculus) (Q61143 whole entry, looked up): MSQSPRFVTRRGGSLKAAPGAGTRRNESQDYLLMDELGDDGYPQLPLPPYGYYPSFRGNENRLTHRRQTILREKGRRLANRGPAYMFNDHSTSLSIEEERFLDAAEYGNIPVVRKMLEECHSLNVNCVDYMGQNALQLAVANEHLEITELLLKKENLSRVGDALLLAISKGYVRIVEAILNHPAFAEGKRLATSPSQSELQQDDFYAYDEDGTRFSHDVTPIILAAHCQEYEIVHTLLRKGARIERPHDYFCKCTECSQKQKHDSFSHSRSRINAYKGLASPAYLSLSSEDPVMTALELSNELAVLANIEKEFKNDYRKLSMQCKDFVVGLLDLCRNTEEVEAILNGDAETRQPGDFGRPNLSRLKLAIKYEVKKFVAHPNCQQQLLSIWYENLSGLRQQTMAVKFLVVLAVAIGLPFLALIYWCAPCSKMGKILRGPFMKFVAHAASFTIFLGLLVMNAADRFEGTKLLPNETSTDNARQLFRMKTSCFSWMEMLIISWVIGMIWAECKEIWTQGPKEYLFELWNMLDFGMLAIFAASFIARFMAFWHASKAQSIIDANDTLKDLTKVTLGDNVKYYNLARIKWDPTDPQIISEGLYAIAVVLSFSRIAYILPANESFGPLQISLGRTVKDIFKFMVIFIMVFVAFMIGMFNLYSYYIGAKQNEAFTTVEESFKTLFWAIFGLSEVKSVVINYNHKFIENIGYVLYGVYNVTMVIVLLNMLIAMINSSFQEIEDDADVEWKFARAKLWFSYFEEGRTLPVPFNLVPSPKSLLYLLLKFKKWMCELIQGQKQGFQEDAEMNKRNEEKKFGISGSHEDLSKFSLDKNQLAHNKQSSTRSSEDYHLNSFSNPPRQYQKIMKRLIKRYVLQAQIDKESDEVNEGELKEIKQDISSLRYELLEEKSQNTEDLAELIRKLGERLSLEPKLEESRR

Assay [10] has the same target. In words: activation of mouse TRPC6 channel, confirmation, selectivity assay for TRPC4 activator project, cell-based, HEK293, membrane potential dye, duplicate (AID 434950;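 active = membrane potential signal rise above negative control mean plus 3 SD in both duplicates, also active in the earlier TRPC4 screen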). Conditions: HEK293 TRPC6, membrane potential fluorescence, at 10 µM; active compounds read high.
Assay [11] has the same target. In words: TRPC6 potentiation by TRPC4 potentiator hits, confirmation, selectivity assay for TRPC4 potentiator project, HEK293 cells, membrane potential dye, duplicate (AID 434952;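 active = compound raising the membrane signal above positive-control mean plus 3 SD in both repeats, and a primary screen hit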). Particulars: HEK293 TRPC6, membrane potential dye fluorescence, at 10 µM, maximal acetylcholine added after compound; active compounds read high.
Assay [12] deals with Short transient receptor potential channel 4 (Mus musculus) (UniProt Q9QUQ5). In words: calcium flux activators in TRPC4/5HT1a cells, counter-screen for TRPC4 activator project, cell-based, second counter screen, HEK293 TRPC4/5HT1a, Fluo-4 (AID 434977;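 active = calcium signal rise above buffer-control mean plus 5 SD in both duplicates, and also a hit in the primary screen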). Particulars: Fluo-4 calcium flux, at 10 µM; active compounds read high.
Sequence of Short transient receptor potential channel 4 (Mus musculus) (Q9QUQ5 whole entry, looked up): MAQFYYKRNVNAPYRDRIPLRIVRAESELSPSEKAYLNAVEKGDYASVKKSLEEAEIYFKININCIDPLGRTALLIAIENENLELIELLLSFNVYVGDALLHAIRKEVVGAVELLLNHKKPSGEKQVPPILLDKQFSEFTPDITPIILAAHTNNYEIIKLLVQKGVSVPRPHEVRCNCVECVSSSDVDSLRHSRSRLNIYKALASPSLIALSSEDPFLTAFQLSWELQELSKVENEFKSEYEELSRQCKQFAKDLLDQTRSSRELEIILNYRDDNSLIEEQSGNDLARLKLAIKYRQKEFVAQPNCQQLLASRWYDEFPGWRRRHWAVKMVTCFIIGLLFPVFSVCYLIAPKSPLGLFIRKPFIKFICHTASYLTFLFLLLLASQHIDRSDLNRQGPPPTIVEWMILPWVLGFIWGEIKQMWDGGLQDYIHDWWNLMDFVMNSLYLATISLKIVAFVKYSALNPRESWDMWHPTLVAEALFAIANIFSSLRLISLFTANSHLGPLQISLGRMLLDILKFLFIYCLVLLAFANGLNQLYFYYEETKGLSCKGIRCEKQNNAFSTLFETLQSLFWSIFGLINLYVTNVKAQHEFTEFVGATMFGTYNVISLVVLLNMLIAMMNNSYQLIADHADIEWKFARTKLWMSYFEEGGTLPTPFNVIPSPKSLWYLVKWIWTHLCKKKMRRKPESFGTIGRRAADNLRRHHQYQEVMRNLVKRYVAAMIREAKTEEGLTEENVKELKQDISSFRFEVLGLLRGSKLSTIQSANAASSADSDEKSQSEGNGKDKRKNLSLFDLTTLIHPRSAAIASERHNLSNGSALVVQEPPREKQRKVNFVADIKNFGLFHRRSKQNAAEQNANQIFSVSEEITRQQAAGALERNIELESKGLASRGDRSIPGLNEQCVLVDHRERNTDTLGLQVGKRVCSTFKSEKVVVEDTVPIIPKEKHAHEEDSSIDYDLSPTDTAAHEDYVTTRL
A short description of assay [13]: calcium flux inhibitors in TRPC4/5HT1a cells, confirmation, counter-screen for TRPC4 inhibitor project, cell-based, second counter screen, HEK293 TRPC4/5HT1a, Fluo-4 (AID 434978;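 active = primary screen active whose calcium signal fell more than 3 SD beyond the full-serotonin control mean in both duplicate plates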;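 as to outcome: serotonin given first at submaximal then at maximal dose after compound preincubation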). Particulars: Fluo-4 calcium flux, at 10 µM, serotonin added to trigger calcium flux; active compounds read high.
In assay [14] the test system is TRPC4 (mouse), co-expressed with 5HT1a in HEK293. Description: calcium flux potentiators in TRPC4/5HT1a cells, confirmation, counter-screen for TRPC4 potentiator project, cell-based, second counter screen, HEK293 TRPC4/5HT1a, Fluo-4 (AID 434979;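 active = signal rise over 3 SD above mean of control wells given weak agonist, in both repeats and first screen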). Particulars: Fluo-4 calcium flux, at 10 µM, serotonin added at its EC20 dose; active compounds read high.
Assay [15] can be described thus: calcium flux activation in mu-opioid HEK293 cells, confirmation, counter-screen for TRPC4 activator project, cell-based, HEK293 mu-opioid receptor line (AID 449723;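 active = hit in primary screen, with calcium signal over 5 SD above buffer well mean in both duplicates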;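 also: counter screen cells carry the mu-opioid receptor alone and lack TRPC4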). Conditions: Fluo-4 calcium fluorescence, at 10 µM; active compounds read high.
A short description of assay [16]: calcium flux enhancement in mu-opioid HEK293 cells, confirmation, counter-screen for TRPC4 allosteric potentiator project, cell-based, HEK293 mu-opioid receptor line (AID 449724;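 active = calcium signal rise more than 3 SD above the low-dose agonist control mean, in both duplicate plates and the primary screen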;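 also: HEK293 cells carrying mu-opioid receptor only with no TRPC4 channel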). Conditions: Fluo-4 calcium flux, at 10 µM, compound added before EC20 DAMGO stimulus; active compounds read high.

Consider 14 compounds from PubChem BioAssay.

A word on the inhibition: it is the drop in the measured response relative to a control, in per cent.

For some assays here: Entries with a potency or affinity are not part of this list. The source made the active and inactive calls.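 The calls were made as follows, unless noted: active = calcium signal ratio cut to more than 3 SD under the fully stimulated control mean yet still positive, in both repeats and the primary screen; inactive = the rest.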

Take `O=C(COc1ccc(F)cc1)c1c(O)cc(O)cc1O`: the result in assay [1], in [2], in [3], in assay [4], in assay [6] and in assay [7] was inactive. In addition, the outcome in assay [8], in [9], in assay [10], in assay [11], in assay [12] and in assay [14] was inactive. The outcome in assay [15] and in assay [16] was inactive. Also, the figures for the inhibition in assay [5] and in assay [13] were 84% (active) and 36.3% (active), respectively.
Take `Cc1cccc(NC(=O)CSc2nnc(-c3cc(C)n(-c4ccccc4)c3C)o2)c1C`: the result in assay [1], in assay [2], in assay [3], in assay [4], in assay [6] and in assay [7] was inactive. Besides, the outcome in [8], in [9], in assay [10], in assay [11], in [12] and in [14] was inactive. The outcome in [15] and in assay [16] was inactive. Besides, the inhibition in assay [5] is 78% (active); in assay [13] it was 16.2% (active).
Regarding `Cc1cccc(CN2CCCC(C(=O)Nc3ccccc3Oc3cccnc3)C2)c1` (centres undefined), the result in assay [1], in [2], in assay [3], in assay [4], in assay [6] and in [7] was inactive. Besides, the outcome in assay [8], in assay [9], in [10], in assay [11], in assay [12] and in assay [14] was inactive. The outcome in assay [15] and in assay [16] was inactive. The inhibition is 92% (active) in [5] and 35.8% (active) in assay [13].
Regarding `Cc1cccc(C)c1N1CCc2cn[nH]c21`, the result in assay [1], in assay [2], in assay [3], in assay [4], in [6] and in assay [7] was inactive. Moreover, the result in assay [8], in [9], in [10], in [11], in assay [12] and in assay [14] was inactive. Moreover, the result in [15] and in assay [16] was inactive. The inhibition in assay [5] was 84% (active); in [13], 31.5% (active).
Turning to `Cn1nnnc1SCCNCc1ccccc1OCc1ccc(Cl)cc1`, the outcome in [1], in assay [2], in [3], in assay [4], in assay [7] and in [8] was inactive. Moreover, the compound was classed as inactive in [9], in assay [10], in assay [11], in assay [12], in assay [14] and in assay [15]. For the same compound, in [16], the result was inactive. Further, the inhibition in assay [5] was 88% (active); in assay [6] it was 45% (active); in assay [13], 23.5% (active).
For `Cc1cc([N+](=O)[O-])ccc1NCc1ccco1`, the result in [1], in assay [2], in assay [3], in assay [4], in [6] and in assay [7] was inactive. For the same compound, the result in assay [8], in [9], in assay [10], in [11], in assay [12] and in assay [14] was inactive. The outcome in [15] and in assay [16] was inactive. For the same compound, the inhibition in assay [5] is 92% (active); in assay [13], 14.5% (active).
Take `COc1nc(N=C(N)N)nc2ccc(C)cc12`: the result in assay [1], in assay [2], in assay [3], in assay [4], in assay [6] and in [7] was inactive. The result in assay [8], in assay [10], in assay [11], in assay [12], in assay [14] and in assay [15] was inactive. Also, the outcome in [16] was inactive. The inhibition in assay [5] is 96% (active); in assay [9] it was 46.5% (active); in [13], 21.1% (active).
As to `Cc1nc(Cl)c(Cl)n1CCOc1ccccc1`, the result in assay [1], in assay [2], in [3], in assay [4], in [7] and in assay [8] was inactive. The call in assay [9], in assay [10], in assay [11], in assay [12], in [14] and in [15] was inactive. In addition, in assay [16], the result was inactive. The inhibition was 94% (active) in [5], 46% (active) in assay [6] and 18.9% (active) in [13].
Turning to `COc1ccc2nc(C)cc(NCc3ccc(F)cc3)c2c1`, the outcome in [1], in [2], in [3], in assay [4], in assay [6] and in [7] was inactive. The result in [8], in assay [10], in assay [11], in [12], in assay [13] and in [14] was inactive. For the same compound, the outcome in assay [15] and in assay [16] was inactive. Moreover, the results for the inhibition in assay [5] and in [9] were 84% (active) and 56% (active), respectively.
As for `O=C(CSc1nnc(-c2ccc(Cl)cc2Cl)n1C1CCCCC1)N1CCCC1`, the result in assay [1], in assay [2], in [3], in [4], in assay [5] and in assay [7] was inactive. Moreover, the result in assay [8], in [9], in assay [10], in assay [11], in assay [12] and in assay [13] was inactive. Moreover, the outcome in assay [14], in assay [15] and in assay [16] was inactive. The inhibition in assay [6] was 48% (active).
Turning to `CC(OC(=O)CNC(=O)c1ccccc1F)C(=O)Nc1nc(-c2ccccc2)cs1` (centres undefined), the result in [1], in assay [2], in assay [3], in [4], in assay [6] and in [7] was inactive. Moreover, the outcome in assay [8], in [9], in assay [10], in assay [11], in assay [12] and in [14] was inactive. In addition, the result in assay [15] and in assay [16] was inactive. In addition, the inhibition in [5] is 78% (active); in [13], 44.3% (active).
Take `COC(=O)c1ccc(CSc2nc3ccccc3c(=O)n2CC(C)C)o1`: the result in assay [1], in assay [2], in assay [3], in assay [4], in assay [7] and in assay [8] was inactive. Also, the outcome in assay [9], in assay [10], in assay [11], in assay [12], in assay [14] and in assay [15] was inactive. For the same compound, the outcome in assay [16] was inactive. In addition, the inhibition in assay [5] is 82% (active); in [6] it was 41% (active); in assay [13], 39.8% (active).
For `COc1ccc(C2NC(C(=O)O)Cc3c2[nH]c2ccccc32)cc1CN1CCN(c2ccc(F)cc2)CC1` (centres undefined), the outcome in assay [1], in assay [2], in assay [3], in assay [4], in [6] and in [7] was inactive. Further, the outcome in assay [8], in [9], in assay [10], in [11], in assay [12] and in assay [14] was inactive. The result in assay [15] and in assay [16] was inactive. For the same compound, the inhibition in assay [5] was 58% (active); in assay [13], 41.6% (active).
Take `Cc1ccc(NC(=O)c2cc(N3C(=O)C=CC3=O)ccc2N2CCOCC2)cc1`: the result in assay [1], in assay [2], in [3], in assay [4], in assay [7] and in [8] was inactive. The call in assay [9], in assay [10], in assay [11], in [12], in [14] and in assay [15] was inactive. Moreover, the outcome in assay [16] was inactive. In addition, the inhibition is 91% (active) in [5], 38% (active) in assay [6] and 34.6% (active) in assay [13].
